GLP1R cytotox = qHTS of GLP-1 Receptor Inverse Agonists: Cytotox Screen. AID 624418, 2012. Potency, µM (highest dose often 38.3 µM), hits mostly inhibitors. actives 0.13% (n = 410,000). HEK293 cAMP-luciferase reporter cells, luminescence, 24 h;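 also: loss of luciferase light is scored as toxicity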
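MLSMR compounds, 24 hr on cells at 37 deg C/5% CO2; luminescence after luciferase reagent (12 min RT). Inhibition counted as the undesired cytotoxic outcome.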
PTHR1 agonist = qHTS for PTHR1 Agonists: Primary Screen | actives 0.075% (n = 410,000) | AID 743266, 2014 | Potency, µM (highest dose often 115 µM), most hits filed as activators | HEK293 GP2 PTHR1 cells, GloSensor cAMP luminescence, 1 h; also: nearly all actives have a fitted effect of over 55% in size
Target sequence (Q03431 whole entry, looked up): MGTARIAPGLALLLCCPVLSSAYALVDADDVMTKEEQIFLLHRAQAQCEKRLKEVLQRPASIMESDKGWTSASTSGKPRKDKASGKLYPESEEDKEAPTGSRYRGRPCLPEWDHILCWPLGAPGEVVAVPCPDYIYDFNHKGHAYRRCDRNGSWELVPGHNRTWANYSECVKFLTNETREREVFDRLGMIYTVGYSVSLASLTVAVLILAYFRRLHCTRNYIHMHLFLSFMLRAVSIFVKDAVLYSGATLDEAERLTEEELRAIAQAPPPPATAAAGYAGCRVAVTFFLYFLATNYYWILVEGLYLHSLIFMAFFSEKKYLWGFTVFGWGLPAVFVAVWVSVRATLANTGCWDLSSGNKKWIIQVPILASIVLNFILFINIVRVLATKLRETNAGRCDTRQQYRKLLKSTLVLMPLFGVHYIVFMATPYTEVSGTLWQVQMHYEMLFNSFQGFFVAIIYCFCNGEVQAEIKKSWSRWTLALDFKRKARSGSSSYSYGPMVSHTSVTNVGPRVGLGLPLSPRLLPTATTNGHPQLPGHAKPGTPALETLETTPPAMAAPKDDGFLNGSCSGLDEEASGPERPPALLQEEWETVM
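HEK-293-derived GP2 cells expressing PTHR1 and a GloSensor cAMP reporter, 3,000/well, plated overnight, given luciferin plus IBMX (each 0.5 mM as added) for 1 h at 37 °C, then compound for 1 h at 37 °C. Luminescence was read after 15 min at room temperature.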
GLP1R ag = qHTS of GLP-1 Receptor Agonists; Glucagon-like peptide 1 receptor (Homo sapiens), P43220; AID 624172, 2012; HEK293 GLP-1R CRE-luciferase, luminescence, 4-6 h; cells express a hypersensitive GLP-1R form; Potency, µM (doses to about 45.6 µM), hits mostly activators; actives 0.007% (n = 380,000)
GLP-1R inv ag = qHTS of GLP-1 Receptor Inverse Agonists (Inhibition Mode) | Glucagon-like peptide 1 receptor (Homo sapiens), P43220 | HEK293 GLP-1R CRE-luciferase, luminescence, 24 h; GLP-1R form is constitutively active | Potency, µM (doses to about 38.3 µM), most hits filed as inhibitors | actives 1.6% (n = 410,000); also: nearly all actives have a fitted effect of over 55% in size
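Assay principle: reduced luminescence from a cAMP-responsive reporter in HEK293 cells co-expressing a constitutively active GLP-1R. Conditions: 24 hr compound incubation, 37 deg C, 5% CO2.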
Hits are given with their value; - = inactive; ? = inconclusive; . = no result shown. Compounds with a hit are over-represented: about 1.7% of the library has one in this group of screens. Calls follow the shape of the dose curve; as a rule, active = well fitted curve in the direction sought with a large enough effect; inconclusive = small, poorly fitted or top-dose-only effect, or another doubt; inactive = no such curve, though single readings can be large; an effect the other way counts as inactive or inconclusive.

SMILES | GLP1R cytotox | PTHR1 agonist | GLP1R ag | GLP-1R inv ag
C/C(Cl)=C\Cn1c(O)c(N=NC(N)=S)c2ccccc21 | 1.58µM | - | ? | ?
COCCn1nnnc1C(c1cc2cc(C)ccc2[nH]c1=O)N1CCN(C2CCCCC2)CC1 (configuration not stated) | 11µM | - | - | -
COc1ccc2nc(NCc3ccc(OC)c(OC)c3OC)sc2c1 | - | - | - | ?
Cc1[nH]c(=S)c(C#N)c(C)c1CC(=O)c1ccc(Br)cc1 | - | 14µM | - | -
Cc1cccc(CS(=O)(=O)c2ncc(Cl)c(C(=O)NCc3ccc4c(c3)OCO4)n2)c1 | - | - | - | 8.91µM
COC(=O)c1c(NC(NC(=O)C(C)C)C(Cl)(Cl)Cl)sc2c1CCC2 (configuration not stated) | - | - | - | 8.9µM
CC1(C)CC(n2c(NCCO)nc3c(c2=O)C2(CCCC2)Cc2ccccc2-3)CCO1 (configuration not stated) | - | - | - | ?
CCOc1ccc2nc(NC(=S)N(C)C)sc2c1 | ? | - | - | ?
Cc1onc(-c2ccc3c(c2)OCO3)c1-c1ccc2[nH]ccc2c1 | ? | - | - | 8.9µM
CCOCCCNC(=O)c1ccc(-n2c(-c3ccccc3)cc3c2CCCCC3)cc1 | - | - | . | -
O=C(Nc1ccc(NC(=O)c2ccccc2O)cc1)Nc1ccc(F)cc1F | - | - | - | -
CS(=O)(=O)Nc1cccc(NC(=O)C2Cc3c(-c4ccccc4)ccnc3O2)c1 (configuration not stated) | - | - | - | 0.89µM
Cc1cc(C)n2c(SC(C)C(=O)NC3(C#N)CCCCC3)nnc2n1 (configuration not stated) | - | - | - | -
O=C(c1ccco1)N1CCN(C(=O)N2c3ccccc3Sc3ccccc32)CC1 | 3.2µM | - | - | ?
COCCCNC(=O)c1ccc(-n2c(-c3ccccc3)cc3c2CCC(C)C3)cc1 (configuration not stated) | - | ? | . | 10µM
Cc1cccc(NC(=O)CSc2cccc3cccnc23)c1 | - | - | - | -
CC(=O)Nc1ccc(NC(=O)C2Cc3ccccc3N2C(=O)c2ccccc2)cc1 (configuration not stated) | - | - | . | -
NC(=O)CC(NC(=O)Cc1cccc2ccccc12)c1ccc(NCCc2ccccc2F)c([N+](=O)[O-])c1 (configuration not stated) | - | - | - | -
COC(=O)c1ccc(Cn2c(O)c(N=NC(N)=S)c3ccccc32)o1 | ? | ? | - | 10µM
COc1ccc(-c2oc3ccccc3c(=O)c2OC(=O)c2ccc(C)cc2)cc1 | - | - | - | -
Cc1c(Cl)cccc1Nc1nc(NCCO)c2ccccc2n1 | ? | - | - | 2.5µM
CCCS(=O)(=O)N1CCCC(C(=O)N2CCN(C(=O)OCC)CC2)C1 (configuration not stated) | - | - | - | -
COc1ccc(CC(=O)NCC(c2cccs2)S(=O)(=O)c2ccc(C)cc2)cc1 (configuration not stated) | - | - | . | -
COc1cccc(C2c3[nH]c4ccccc4c3CCN2Cc2cccn2-c2ncccn2)c1 (configuration not stated) | - | - | - | ?
CCCCOc1ccc(NC(=O)CSc2cccc3cccnc23)cc1 | ? | - | - | 2.82µM
SMILES | GLP1R cytotox | PTHR1 agonist | GLP1R ag | GLP-1R inv ag
N#CNC(=Nc1ccccc1)SCc1ccc(C(=O)O)cc1 | - | - | - | -
CS(=O)(=O)Cc1ccc(C(=O)N2CCCC2c2cccs2)cc1 (configuration not stated) | - | - | - | -
CC(C)(C)c1csc(NC(=O)c2ccc(Br)o2)n1 | - | - | - | 10µM
CC(=O)c1ccc(NC2=C(N3CCOCC3)C(=O)c3ccccc3C2=O)cc1 | ? | - | - | -
CCc1ccc2oc(C(=O)N(Cc3cccc(Cl)c3)Cc3ccco3)c(C)c2c1 | - | - | . | 8.91µM
Cc1nc(S(=O)(=O)N(C)c2ccccc2)c(C#N)c(C)c1Cl | - | - | - | 5.6µM
CN1CCN(S(=O)(=O)c2ccc(N(C)Cc3ccc(OC(F)F)cc3)c([N+](=O)[O-])c2)CC1 | - | - | - | 10µM
N/C(=N\OC(=O)c1ccc2c(c1)OCO2)c1ccncc1 | - | - | - | -
O=C(Cn1ncc(Cl)c(Cl)c1=O)c1ccc(Cl)cc1 | 10µM | - | - | -
CN(C)S(=O)(=O)c1cccc(N=C2SCCN2Cc2ccccc2)c1 | - | - | - | 11.2µM
CCCCN(CCCNc1ncnc2nc[nH]c12)c1ccccc1 | - | - | - | 10µM
CC(C)CC(N)c1csc(NC(=O)Nc2ccccc2C(C)C)n1 (configuration not stated) | ? | - | - | 10µM
Cc1ccc(S(=O)(=O)c2ncccc2[N+](=O)[O-])cc1 | ? | - | - | ?
CC(C)CC1CCCCC1OC(=O)C[N+]1(C)CCCCC1 (configuration not stated) | - | - | - | -
CN1C2CCC1CC(NC(=O)CSCc1ccc(Cl)cc1Cl)C2 (configuration not stated) | - | - | - | 7.08µM
COc1ccccc1NC(=S)NCC1CCCCC1 | ? | - | - | 10µM
COc1cc(CNC2CCCC2)cc(Cl)c1OCc1ccc(F)cc1 | ? | - | - | 4.5µM
Oc1ccccc1Nc1nc(NCc2ccccc2)c2ccccc2n1 | ? | - | - | ?
OC[C@@H]1CN(Cc2ccc(-c3ccccc3)cc2)C[C@H](n2cnc3c(Nc4ccccc4)ncnc32)O1 | - | - | - | 4.47µM
O=C(CCl)Nc1ccc(-c2ccccc2)cc1 | ? | - | - | 10µM
CC(C)(C)C(=O)NC(Nc1cccc2cccnc12)C(Cl)(Cl)Cl (configuration not stated) | - | - | - | 5.01µM
CCN1C(N(C)CCc2c[nH]c3ccccc23)=N[C@@H](c2cccc(C(F)(F)F)c2)C(C(=O)OC)=C1C | - | - | - | 10µM
Cc1noc(C)c1CCC(=O)NC1CCCN(Cc2ccc(CC(C)C)cc2)C1 (configuration not stated) | - | - | - | 10µM
O=C(N/N=C/c1c[nH]c2ccccc12)C1CC1(c1ccccc1)c1ccccc1 (configuration not stated) | ? | - | - | 4.47µM
Cc1ccc2[nH]c(C(=O)N/N=C/c3ccccc3O)c(C)c2c1 | - | - | - | ?
CCOc1ccc(NC(=O)c2ccc3nc(Cc4ccccc4)oc3c2)cc1 | - | - | . | ?
COc1ccccc1Nc1nnc(SCc2nnc(-c3cc(OC)c(OC)c(OC)c3)o2)s1 | - | - | - | -
CCN(CC)c1ccc(NC(=O)CN(C)Cc2cccs2)cc1 | - | - | - | 11.2µM
